Compound activity: PubChem BioAssay, several laboratories
Only some compounds are listed: those with a hit (about 2.3% of all), similar ones and a draw of the others.
ADAM17 inh = ADAM17 inhibition, QFRET primary screen | 370,000 tested, 0.83% active | recombinant ADAM17, EDANS/DABCYL FRET peptide cleavage | inhibition, % at 6.95 µM | AID 720648 | P78536;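 active = inhibition above the mean of compounds lying between control limits plus 3 SD, set per campaign, cut at about 8.5% in these data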;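 note: 0% = DMSO-only wells as the low control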
proKLK7 act = activators of human kallikrein-7 zymogen; P49862; purified proKLK7, EDANS-DABCYL substrate fluorescence; 100% is mature enzyme control, 0% vehicle; activation, % at 7 µM; 370,000 tested, 0.9% active;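 active = activation above the mean of all tested compounds plus 3 SD, computed per campaign excluding outliers beyond control limits, cut at about 13% in these data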
ADAM10 inh = inhibitors of human ADAM10; O14672; recombinant ADAM10, EDANS/DABCYL FRET peptide cleavage, 3 h; inhibition, % at 7 µM; 370,000 tested, 0.62% active;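 active = inhibition above a per-campaign cutoff equal to the mean of compounds falling between control-based bounds plus 3 SD, cut at about 20% in these data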;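 note: 0% = DMSO wells while the 100% control is not disclosed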
Target sequence (O14672 214-748 limits assumed): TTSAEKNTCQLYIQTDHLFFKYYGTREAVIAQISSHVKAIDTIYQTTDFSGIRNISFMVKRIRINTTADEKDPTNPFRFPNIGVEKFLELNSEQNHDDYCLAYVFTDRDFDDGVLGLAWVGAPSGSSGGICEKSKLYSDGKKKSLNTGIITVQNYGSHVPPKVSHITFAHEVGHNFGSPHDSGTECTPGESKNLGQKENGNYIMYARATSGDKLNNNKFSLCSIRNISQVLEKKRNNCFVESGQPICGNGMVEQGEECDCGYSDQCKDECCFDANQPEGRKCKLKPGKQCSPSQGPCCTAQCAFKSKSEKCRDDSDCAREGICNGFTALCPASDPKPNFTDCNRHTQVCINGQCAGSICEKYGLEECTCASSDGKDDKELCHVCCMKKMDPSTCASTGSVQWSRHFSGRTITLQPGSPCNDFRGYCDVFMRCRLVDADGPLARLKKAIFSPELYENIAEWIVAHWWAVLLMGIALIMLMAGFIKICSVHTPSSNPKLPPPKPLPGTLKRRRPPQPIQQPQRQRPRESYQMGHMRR
V-ATPase pHluor = yeast V-ATPase proton transport regulation by pHLuorin | AID 504577 | response, % at 10 µM | S. cerevisiae, pHLuorin cytosolic pH fluorescence | 350,000 tested, 0.37% active; in the data active = response mostly above about 7.3%, no sharp cut-off; inactive = mostly below about 5.4%; note: actives read high
ADAM10 ctr = ADAM10 inhibition, counter-screen for ADAM17 exosite hits; shares compounds with ADAM17 inh; recombinant ADAM10, EDANS/DABCYL FRET peptide cleavage, 3 h; inhibition, % at 6.95 µM; 2,900 tested, 47% active;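 active = mean inhibition over the triplicate runs exceeds the activity threshold set in the earlier primary screen, cut at about 20% in these data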;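 note: 0% = DMSO wells and 100% = marimastat wells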
ADAM17 confirm = confirmation of inhibitors of human ADAM17 | shares compounds with ADAM17 inh | recombinant ADAM17, EDANS/DABCYL QFRET peptide cleavage | inhibition, % at 6.95 µM | 2,900 tested, 65% active;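 active = mean inhibition across replicates above the hit cutoff set in the primary screen, cut at about 8.5% in these data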;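 note: 0% = DMSO wells and 100% = marimastat wells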
* = called active by the depositor; . = not tested or not shown.

SMILES | ADAM17 inh | proKLK7 act | ADAM10 inh | V-ATPase pHluor | ADAM10 ctr | ADAM17 confirm
O=C(Nc1nn(Cc2ccc(Cl)cc2)cc1Br)c1ccc(COc2ccccc2Cl)o1 | 10* | -1 | 17 | 1 | 33* | 18*
COc1cccc(CN(C)C(=O)[C@@H](Cc2ccccc2)NC(=O)[C@H]2O[C@@H](n3ccc(=O)[nH]c3=O)[C@H](O)[C@@H]2O)c1 | -3 | 0 | -2 | . | . | .
CC1CC(C)CN(CCCNC(=O)CN2C(=O)CSc3ccc(S(=O)(=O)N4CCCCC4)cc32)C1 (stereo not given) | 10* | 0 | -1 | 0 | 12 | 9.8*
OCc1cccc[n+]1CCc1ccccc1 | 11* | 1 | 0 | 0 | -11 | -1
Cc1cc(C)cc(NC(=O)c2cccn2-c2ncc(C(F)(F)F)cc2Cl)c1 | 17* | 0 | 19 | 5 | 9 | 5
Cc1ccc(Cn2c(=O)c3c(nc4n3CCCN4Cc3ccccc3)n(C)c2=O)cc1 | 10* | 1 | 6 | 3 | 15 | 5
Cc1ccc(-c2cc(-c3nnc(SCC(=O)Nc4nccs4)n3N)[nH]n2)cc1 | -1 | 0 | -8 | . | . | .
CN(Cc1ccc(F)cc1)C(=O)c1cccc(OCc2ccccc2)c1 | 8.7* | 1 | 13 | 3 | 7 | 12*
C[C@H]1C(=O)N2[C@@H](C[C@]3(c4c[nH]c5ccccc45)c4ccccc4N(S(=O)(=O)c4ccccc4)[C@H]23)C(=O)N1C | -4 | . | -9 | . | . | .
CN(C)S(=O)(=O)c1cc(NC(=O)CSc2nn(-c3ccc(Cl)cc3)c(=S)s2)ccc1Cl | -1 | 0 | 5 | -4 | . | .
CCc1ccc(C(O)c2ncc(-c3cccc(C(F)(F)F)c3)[nH]2)cc1 (stereo not given) | 11* | 0 | 9 | . | 21* | 11*
CC(C)(C)C(=O)/C=c1\[nH]c(=O)/c(=C\c2ccc(F)cc2)s1 | 10* | 1 | 18 | 1 | 3 | 6
O=C1CCC[C@H]2[C@@H](Cc3ccccc3)[C@@H](O)CC[C@]23CCCN13 | 1 | . | 0 | . | . | .
COc1ccc(C)cc1S(=O)(=O)NCCN1CCOCC1 | -5 | 0 | -10 | 2 | . | .
O=S(=O)(c1ccccc1F)n1c(CN2CCOCC2)nc2ccccc21 | -1 | 0 | -6 | . | . | .
O=C(/C=C(\Nc1cc(Cl)c(F)c(Cl)c1)c1ccccc1)c1ccccc1 | -2 | 0 | -14 | . | . | .
O=C(CN1CCN(c2ccc(O)cc2)CC1)Nc1cc(S(=O)(=O)N2CCCCC2)ccc1Cl | 10* | 1 | 17 | -3 | 17 | 11*
CC(C)(C)NC(=O)NC(=O)COC(=O)CCCc1c[nH]c2ccccc12 | 12* | 0 | 17 | -2 | 13 | 8
c1ccc2c(N3CCCCC3)nc(N3CCCC3)nc2c1 | -8 | -2 | -17 | -2 | . | .
O=S(=O)(Nc1ccc(-c2csc(-c3ccccc3)n2)cc1)c1ccc(F)cc1 | 11* | -1 | 16 | -4 | 20* | 19*
N#Cc1ccc(Cn2nnc(-c3ccc(N4CCOCC4)cc3)n2)cc1 | -4 | 0 | -7 | . | . | .
CCN(CC)C(=O)CSc1nnc(-c2ccccn2)n1C | -4 | 1 | -10 | . | . | .
CC(C)(C)NC(=O)C(c1cc2ccccc2o1)n1c(=O)c(-c2ccco2)nc2ccccc21 (stereo not given) | -18 | -3 | -48 | . | . | .
CC1=NN(c2ccccc2)C(=O)/C1=C\c1ccc(Br)s1 | 2 | 0 | 6 | -2 | . | .
COc1ccc(S[C@]2(C(=O)N3CCN(c4ncccn4)CC3)CC(=O)N(P(=O)(OC)OC)[C@@H]2c2ccc(OC)cc2)cc1 | 2 | 0 | -2 | . | . | .
SMILES | ADAM17 inh | proKLK7 act | ADAM10 inh | V-ATPase pHluor | ADAM10 ctr | ADAM17 confirm
CC(=O)N1c2ccc(S(=O)(=O)NCC3CCC(C(=O)NCc4ccc(C)o4)CC3)cc2CC1C (stereo not given) | -4 | 0 | 2 | -1 | . | .
CN(CC(O)Cn1c2ccccc2c2ccccc21)S(C)(=O)=O (stereo not given) | 1 | 0 | 0 | 2 | . | .
CC(C)C[C@H](CO)N(Cc1ccccc1)S(=O)(=O)N(Cc1ccccc1)[C@@H](CO)CC(C)C | 13* | 0 | -3 | 0 | 47* | 26*
CCOC(=O)C1=CCN(S(=O)(=O)c2ccccc2Cl)C1c1ccc(Cl)cc1 (stereo not given) | 2 | 1 | 4 | . | . | .
COc1ccc(Cn2ccc3ccc(-c4ccc5ccn(Cc6ccc(C#N)cc6)c5c4)cc32)cc1 | -13 | -1 | -25 | . | . | .
CC(C)(C)c1ccc(-c2cn(C[C@H](Cc3ccccc3)n3c(=O)c4ccccc4n3Cc3ccno3)nn2)cc1 | -27 | -2 | -87 | . | . | .
COC(=O)C1=C(C)N(Cc2ccccc2C(F)(F)F)C(=NCc2ccc3c(c2)OCO3)NC1c1ccccc1C(F)(F)F (stereo not given) | 6 | 0 | 5 | . | . | .
C=C(C)COc1ccc(-c2nc(N)ncc2-c2ccc(OC)c(OC)c2)c(O)c1 | 2 | -1 | 5 | 0 | . | .
COc1ccc(C(=O)C2(C(=O)NCc3ccccc3)CC(c3ccccn3)=NO2)cc1 (stereo not given) | 1 | 0 | 2 | . | . | .
CCOc1cc(CNCCO)cc(Br)c1OCc1ccc(Cl)cc1 | 12* | 0 | 14 | 2 | 4 | 4
COC(=O)C1=C(C)N(Cc2ccc(F)cc2)C(=S)NC1c1cccc(OC)c1 (stereo not given) | 3 | 0 | 15 | . | . | .
COc1ccc(-c2cc(NC(=O)Cc3c[nH]c4ccccc34)ccc2Nc2cccnc2)cc1F | -2 | 0 | -3 | . | . | .
CC(=O)C[C@H](O)CC(=O)[C@@H]1OC(=O)CCCCC/C=C/Cc2ccccc21 | 8.8* | 0 | 13 | -1 | 1 | -1
O=C(c1ccc(S(=O)(=O)c2cccc(Cl)c2)c([N+](=O)[O-])c1)N1CCN(Cc2ccccc2)CC1 | 10* | 1 | 10 | -5 | 25* | 17*
O=C(Nc1cccc(OC(F)(F)F)c1)C1Cc2c(-c3cccc(F)c3)ccnc2O1 (stereo not given) | 12* | 0 | 13 | . | 35* | 19*
N=C(N)SCc1ccccc1Cl | 9.4* | 0 | -4 | -1 | 8 | 4
CCN(C[C@H]1N[C@@](C)(C(=O)OC)[C@H]2C(=O)N(Cc3ccccc3)C(=O)[C@@H]12)S(=O)(=O)c1ccc(F)cc1 | 4 | 1 | -5 | 0 | . | .
